In all, about 190,000 compounds went through this assay and about 1,300 (0.68%) were called active. Shown is part of a subset that was picked to be rich in actives. Values without a mark were called inactive. No stated cut-off is given here; in the data, active means inhibition above about 50%; inactive means the rest.
target: Mannose-6-phosphate isomerase (Homo sapiens) (UniProt P34949); test: human PMI inhibitors, high substrate, primary screen, biochemical, fluorescence intensity, high mannose 6-phosphate (AID 1220); conditions: recombinant PMI enzyme, coupled fluorescence intensity; at 20 µM; active compounds read high
Sequence (P34949 whole entry, looked up): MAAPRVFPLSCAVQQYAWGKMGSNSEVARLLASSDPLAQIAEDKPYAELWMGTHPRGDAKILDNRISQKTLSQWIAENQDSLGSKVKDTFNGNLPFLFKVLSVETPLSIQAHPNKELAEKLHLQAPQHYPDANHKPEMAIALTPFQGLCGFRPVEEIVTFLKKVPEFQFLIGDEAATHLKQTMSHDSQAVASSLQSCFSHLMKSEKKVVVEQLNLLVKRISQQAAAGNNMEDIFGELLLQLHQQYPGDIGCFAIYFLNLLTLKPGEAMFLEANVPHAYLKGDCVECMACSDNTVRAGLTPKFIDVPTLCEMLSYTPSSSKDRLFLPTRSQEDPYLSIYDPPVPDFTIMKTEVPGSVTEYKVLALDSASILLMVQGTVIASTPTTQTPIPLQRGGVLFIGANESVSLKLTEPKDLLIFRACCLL

| Structure (SMILES) | inhibition |
| --- | --- |
| NC(=O)c1cccc(S(=O)(=O)N2CC(c3ccccc3)CC2=O)c1 (stereo not drawn) | 5.1% |
| COc1ccc(S(=O)(=O)NCCOc2ccccc2)cc1-n1cnnn1 | 7.4% |
| CC(=O)c1ccc(NC(=O)Nc2ccc([N+](=O)[O-])cc2)cc1 | -0.1% |
| Cc1ccc2[nH]c(=O)c(CN(Cc3ccccc3Cl)C(=O)N3CCOCC3)cc2c1 | 8.8% |
| CCOC(=O)CSc1nc2c(c(=O)[nH]c(=O)n2C)n1CCc1ccccc1 | 8.8% |
| CCCCC(CC)Cn1c2nc3ccccc3nc2c2c(=N)oc(C)nc21 (stereo not drawn) | -4.2% |
| COc1ccc(N=C2C(=O)Nc3ccccc32)cc1 | 43% |
| O=[N+]([O-])c1ccc(/C=N/Nc2nc(N3CCOCC3)nc(N3CCOCC3)n2)cc1 | -1.5% |
| Nc1ccc(Nc2ccccc2N)cc1 | 52.9% (active) |
| CCn1c(C)c(C(C)=O)c(N2CCN(c3ccccc3)CC2)nc1=S | -20.8% |
| CO[C@H]1C=CO[C@@]2(C)Oc3c(C)c(O)c4c(O)c(c5c(nc6cc(C)ccn65)c4c3C2=O)NC(=O)C(C)=CC=C[C@H](C)[C@H](O)[C@@H](C)[C@@H](O)[C@@H](C)[C@H](OC(C)=O)[C@@H]1C | 32.2% |
| CCOC(=O)c1c(C)[nH]c2c1cc(O)c1ccccc12 | 61.2% (active) |
| O=C1S/C(=C/c2ccc(N3CCOCC3)o2)C(=O)N1Cc1c(F)cccc1Cl | 5.6% |
| COc1ccc(C(=O)/C=C/c2ccc(OC)c(O)c2)c(F)c1 | 62.5% (active) |
| COc1ccc(-c2[nH]ncc2CNCC(C)(C)N2CCOCC2)cc1F | 8.1% |
| CCOCCCNc1ncc2c(n1)CC(c1ccc(C)cc1)CC2=O (stereo not drawn) | 9.4% |
| Cc1ccc(S(=O)(=O)/N=C2/C=C(Sc3ncn[nH]3)C(=O)c3ccccc32)cc1 | 88.3% (active) |
| O=C(NCc1ccccc1)C1=C[C@H](c2ccc3c(c2)OCO3)C[C@H](OCCCCO)O1 | 64.5% (active) |
| O=C(CCN1CCOCC1)c1ccccc1 | -3.1% |
| C/C(=N/OCc1ccc(Br)cc1)c1ccccn1 | 1.2% |
| COc1ccc(-c2nc(N3CCCC3)[nH]c(=O)c2C#N)cc1 | -5.5% |
| Cc1ccccc1CSCCC(=O)NCCc1ccccc1 | -6.4% |
| O=C(O)c1ccc(COc2ccc3ccccc3c2/C=C2/NC(=O)N(c3ccccc3)C2=O)cc1 | 22.6% |
| O=C(NCc1ccc(N2CCCC2=O)cc1)c1cn(CCc2ccccc2)nn1 | 3.8% |

| Structure (SMILES) | inhibition |
| --- | --- |
| CC1(C)Cc2ccccc2C(/C(=N/O)C(N)=O)=N1 | 5.1% |
| CCn1c(SCC(=O)N/N=C/c2ccc(C)o2)nnc1-c1ccccc1 | 3.1% |
| Cc1ccsc1/C=N/NC(=O)c1cc(-c2ccncc2)nc2ccccc12 | -9.2% |
| COc1ccc(CNC(=O)c2ccc(C(C)C)cc2)cc1 | 12.3% |
| N#CC1=C(N)C(C#N)(C#N)C(c2cccnc2)C2CC(c3ccccc3)CC=C12 (stereo not drawn) | 47.2% |
| O=C(O)c1cccc(NS(=O)(=O)c2ccc(Cl)c(C(=O)O)c2)c1 | 1.9% |
| COC(=O)C1=C(C)N(CCc2ccc(OC)c(OC)c2)C(=O)/C1=C\c1ccc(O)cc1 | 6% |
| CCCCCCCCNc1nc(Cl)nc(NCCN2CCOCC2)n1 | -7.1% |
| COc1ccc2c(c1)Cc1sc(NC(=O)c3ccccc3)nc1-2 | -13.1% |
| Cc1c(N=C2C(=O)Nc3ccccc32)c(=O)n(-c2ccccc2)n1C | 14.2% |
| CN(C(=O)COc1ccccc1)c1nnc(-c2cccnc2)s1 | -0.3% |
| O=C(NCc1ccccc1)Nc1cccn(Cc2ccccc2Cl)c1=O | 38.2% |
| CCOC(=O)N1CCN(Cc2ccccc2Cl)CC1 | 4.6% |
| C=CCNC(=S)N1CCN(c2ncc3c(=O)c(C(=O)O)cn(CC)c3n2)CC1 | 14.8% |
| O=C(CCN1C(=O)COc2ccccc21)NCCC1=CCCCC1 | 19.9% |
| O=C1C=C(N(CCO)Cc2ccccc2)c2ccccc2C1=O | 64.6% (active) |
| O=C(O)COc1ccc(/C=N/n2cnc3scc(-c4cccs4)c3c2=O)cc1 | -8.8% |
| CC(C)(C)P(=O)(CO)c1ccccc1 (stereo not drawn) | 1.7% |
| CCCn1c(=O)c2ccccc2n2c(SCC(=O)Nc3cc(C)on3)nnc12 | 0% |
| Cc1c(Cc2ccccc2)c(=O)oc2cc(O)cc(O)c12 | 58.5% (active) |
| N#Cc1cc(Cl)c(N2CCOCC2)cc1C#N | -7.2% |
| COc1ccc(OCC(=O)Nc2cccc3ncccc23)cc1 | 3.4% |
| CCc1ccc(OCC(=O)N(C)CCC#N)c(Br)c1 | 3.1% |
| O=C(O)c1ccccc1/C=N/Nc1nc(N2CCCCC2)nc(N2CCCCC2)n1 | -0.2% |

— PubChem BioAssay AID1220 (Sanford-Burnham Center for Chemical Genomics, 2008)
